Compound activity: PubChem BioAssay, National Center for Advancing Translational Sciences (NCATS)
A selection: hits, their analogues and other compounds. The true share with any hit is near 6.5%.
HT1080NT lethal: kills 2HG-producing HT-1080-NT fibrosarcoma cells. Potency, µM (titrated, usually from 46.1 µM), inactives show at the highest dose activity, negative = less viability, hits mostly cytotoxic. HT-1080-NT fibrosarcoma viability, CellTiter-Glo ATP luminescence, 48 h. actives 1.6% (n = 360,000);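 further: NT is the 2HG producing partner of a matched IDH1 knockdown line; potency means the concentration at half of the fitted maximal effect; 0% = DMSO-treated cells and -100% = media-only wells without cells; nearly all actives have a fitted effect of over 55% in size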
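Luminescent CellTiter-Glo readout after 48 hours of compound exposure at 37 degrees C defined viability of HT-1080-NT cells. Activity was normalized to DMSO wells and cell-free media wells; concentration-response curves were fitted and assigned curve classes.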
IL-1B inflam inh: blocks inflammasome-driven IL-1 beta release; THP-1 LPS/ATP IL-1B secretion, AlphaLISA, 16 h; hits give low values; activity change, % at 57.5 µM; actives 4.7% (n = 360,000); in the data active means activity change below about -50%; inconclusive means mostly about -30% to -49%; further: on the % scale 0 is the no-effect control and ±100 the full control effect
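Secreted IL-1B measured by AlphaLISA bead assay after 16 h compound exposure of THP-1 cells; compounds (final up to 57.5 uM) added 1 h before LPS (250 ng/mL) and ATP (1.25 mM) stimulation; lower signal means less secretion.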
HepG2 viability: kills HepG2 cells in TGF-b inhibitor counter-screen; HepG2 CAGA-GFP viability, ATP luminescence, 18 h; actives 0.76% (n = 410,000); Potency, µM (highest dose often 46.1 µM), inactives show at the top dose activity change, negative = cytotoxicity, hits mostly cytotoxic; further: potency means the concentration at half of the fitted maximal effect
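HepG2 CAGA-GFP cells (1000/well, DMEM with 1% FBS) received compound, then TGF-beta at 500 pg/mL final, and were incubated 18 hours at 37 degrees C. Viability was read by CellTiter-Glo luminescence. Media-only wells were set as complete cell-killing and DMSO as no toxicity.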
TGFb SMAD3 inh: inhibitors of TGF-b signaling. HepG2 CAGA-GFP TGF-b/SMAD3 reporter, GFP fluorescence, 18 h; TGF-beta stimulated, 500 pg/mL final. Potency, µM (titrated, usually from 46.1 µM), for inactives: at the highest dose activity, negative = inhibition, hits mostly inhibitors. actives 1.2% (n = 410,000); further: potency means the concentration at half of the fitted maximal effect; on the % scale 0 is the no-effect control and ±100 the full control effect; nearly all actives have a fitted effect of over 65% in size
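TGF-beta reporter screen: HEPG2 CAGA-GFP, 1% FBS, 500 pg/mL TGF-beta final, 18 h; per-cell GFP summed per well; curves fitted and categorized by class.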
Giardia kill: Giardia lamblia killing; Giardia lamblia trophozoite viability; activity change, % at 7.66 µM, hits read low; actives 0.15% (n = 340,000); AID 540267; in the data active means activity change below about -80%; inconclusive means between about -30% and that limit;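 further: parasites exposed to compound for two days anaerobically before the ATP read; on the % scale 0 is the no-effect control and ±100 the full control effect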
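Giardia lamblia trophozoites (100 cells/well) were incubated with compounds for 48 h at 37 deg C under anaerobic conditions. Viability was read as ATP content by one-step luminescence after 15-30 min at room temperature.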
HT1080 IDH1KD tx: kills HT-1080 cells with IDH1 knockdown; HT-1080 IDH1 knockdown viability, ATP luminescence, 48 h; Potency, µM (doses to about 46.1 µM), without a hit: top-dose activity, negative = toxicity, hits mostly cytotoxic; actives 2% (n = 360,000); AID 686971;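 further: potency means the concentration at half of the fitted maximal effect; 0% = DMSO wells and -100% = cell-free medium wells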
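Viability of IDH1-knockdown HT-1080 fibrosarcoma cells was assessed by CellTiter-Glo after 48 h at 37 °C with titrated compound; concentration-effect curves were classified by fit quality and response size.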
* marks the source's active call; other numbers are inactive results; i = inactive; u = inconclusive; x = no result given; [ ] = remark or other dose. Unless noted, the call rests on the fitted dose curve; in most records, active means well fitted curve in the direction sought with a large enough effect; inconclusive means small, poorly fitted or top-dose-only effect, or another doubt; inactive means no such curve, though single readings can be large; an effect the other way counts as inactive or inconclusive.

SMILES	HT1080NT lethal	IL-1B inflam inh	HepG2 viability	TGFb SMAD3 inh	Giardia kill	HT1080 IDH1KD tx
CCN1C/C(=C/c2sccc2C)c2nc3ccccc3c(C(=O)O)c2C1	0%	24	16%	-9%	0	1%
Cc1ccc(-c2nnc(Nc3ccc(S(N)(=O)=O)cc3)c3ccccc23)cc1S(=O)(=O)N1CCOCC1	x	x	-46%	-1%	x	x
O=[N+]([O-])/C(C(=C(Cl)Cl)N1CCN(Cc2ccccc2)CC1)=C1\NCCN1Cc1ccc(Cl)nc1	-11%	u	-24%	-8%	-28	-6%
CCCCC[n+]1ccn(C2=C([O-])c3ccccc3C(=O)/C2=N\S(=O)(=O)c2ccccc2)c1	u	20	6.3µM*	u	-3	18µM*
Cc1[nH]c2ccc(F)cc2c1CCN(Cc1cccnc1)C(=S)Nc1ccccc1	-8%	-11	-17%	3%	-17	-1%
COc1ccc(Cl)cc1C(=O)Nc1ccc(NC(C)=O)cc1	0%	-14	10%	u	-3	-2%
N#Cc1nc(-c2ccccc2F)oc1NCc1ccccc1	-1%	18	-10%	u	8	-1%
OC[C@H]1O[C@@H](c2nc3ccc(-c4nc(-c5ccc(Br)cc5)no4)cc3[nH]2)C[C@@H]1O	18µM*	34	-29%	7%	x	18µM*
Cc1cc(N2CCN(Cc3nc(-c4ccc(Cl)cc4)oc3C)CC2)cc(C)n1	21µM*	x	-29%	u	-5	21µM*
C=C1C(=O)OC2C1CCC(C)C1C=CC(=O)C12C (stereo unspecified)	u	-68*	-1%	u	-3	21µM*
CC(C)(C)CC(C)(C)c1ccc(O)c(CN2CCN(CCC#N)CC2)c1	8%	-57*	-51%	0%	1	-21%
CC1CC(C)CN(CCCSc2ccccc2)C1 (stereo unspecified)	-8%	i	-19%	-1%	-17	-2%
O=C(Nc1cc(Cl)ccc1-n1cncn1)c1cc(F)c(F)c(F)c1F	1%	-93*	0%	15%	-11	-1%
CC1(C)C=Cc2c(ccc3c2OC[C@H](c2ccc(O)cc2O)C3)O1	0%	34	-97%	u	-14	-8%
O=C(Nc1nc(-c2ccccn2)cs1)C1CCCC1	-6%	-71*	-7%	-21%	-12	-25%
CCC1CN(C(=O)NCc2ccc(F)cc2)c2cc(Cl)ccc2O1 (stereo unspecified)	-5%	-62*	-21%	u	-6	-17%
O=C(Nc1cccc(S(=O)(=O)NCc2ccco2)c1)c1cc(-c2ccc(F)cc2)nc2ccccc12	u	-77*	-3%	-12%	12	u
O=C(N/N=C/c1cc([N+](=O)[O-])ccc1Cl)c1cc(-c2ccccc2)nc2ccccc12	10%	34	-5%	4%	9	6%
Cc1ccc(Cl)cc1N1CCN(C(=O)CN(C2CCCCC2)S(C)(=O)=O)CC1	-7%	u	-13%	0%	-4	21µM*
CC1C(=O)N(Cc2cn(CCC3OCCO3)nn2)CCS(=O)(=O)N1Cc1ccc(-c2ccc(Cl)cc2)cc1 (stereo unspecified)	u	-14	-24%	u	x	u
CCc1cc(C(=O)Nc2cc(S(=O)(=O)N3CCCCC3)ccc2N2CCN(C)CC2)sc1C	u	-70*	-71%	u	x	u
CCOc1cc(N2CCOCC2)c(OCC)cc1NC(=O)COC(=O)CCOc1cc(C)ccc1C	-8%	-86*	-26%	-7%	-13	-5%
COc1ccc(S(=O)(=O)N2CCCCCC2)cc1C(=O)N(C)CCOc1ccc(Cl)cc1	u	u	-8%	-23%	2	-30%
CC1(C)SC(=S)N(/N=C/c2ccc(O)cc2)C1N(O)C(=O)Nc1ccc([N+](=O)[O-])cc1 (stereo unspecified)	u	-6	-45%	u	9	u
CCCn1c(=O)[nH]c(=O)c2c1nc(-c1cc([N+](=O)[O-])ccc1Cl)n2CCOC	1%	17	-28%	-1%	11	-2%
SMILES	HT1080NT lethal	IL-1B inflam inh	HepG2 viability	TGFb SMAD3 inh	Giardia kill	HT1080 IDH1KD tx
Cc1cccc(-n2ncc(C(=O)NCc3ccc4c(c3)OCO4)c2C2CCN(C(=O)OC(C)(C)C)CC2)c1	x	x	-7%	-25%	x	x
C/C(=N\NC(=O)c1ccc(O)cc1)c1ccc2c(c1)Nc1ccccc1S2	18µM*	-101*	-31%	u	2	8.2µM*
COc1ccc(Cn2c(CO)cnc2SCc2ccc(F)cc2)cc1	x	x	-9%	-8%	x	x
COc1ccccc1Nc1c2ccccc2nc2ccccc12	16µM*	-93*	-28%	u	8	u
CCOc1ccccc1NC(=O)C(=O)N/N=C/c1ccc([N+](=O)[O-])cc1	19%	-20	16%	-1%	-10	22%
O=C1CC(=O)OC(c2ccc([N+](=O)[O-])cc2)O1	16µM*	-55*	-57%	u	x	4.6µM*
Cn1c2ccccc2c2cc(/C=N/NC(=O)c3cc(O)cc(O)c3)ccc21	-15%	-86*	-21%	u	-1	-28%
COc1ccc(S(=O)(=O)Nc2cc(C(C)C)c(O)cc2C)cc1	-20%	-8	-35%	-22%	-12	-11%
O=C(C=Cc1cccnc1)c1ccccc1	u	-106*	-37%	20µM*	-14	18µM*
COc1ccccc1N1CCN(C(=O)CN(CCc2ccccc2)S(C)(=O)=O)CC1	4%	1	-5%	-28%	-13	13%
NC(=S)N/N=C/c1c(O)ccc2ccccc12	-20%	25	-49%	u	9	-1%
COc1ccc(C(C[N+](=O)[O-])c2c(C)cc3ccccn23)c(OC)c1 (stereo unspecified)	u	-14	2%	10%	-3	u
COc1cccc(/C=N/NC(=O)c2cc3c(OC)c(OC)ccc3[nH]2)c1OC	u	26	12%	9%	-27	6.5µM*
Cc1cccc(C(=O)Nc2cccc(C(=O)N/N=C/c3ccc4c(c3)OCO4)c2)c1	18µM*	17	-10%	-15%	-14	u
CN(C)CCCN(C(=O)c1ccc(S(=O)(=O)N2CCc3ccccc3C2)cc1)c1nc2c(F)cccc2s1	-7%	-51*	-50%	3%	22	-12%
O=C(c1ccc2ncsc2c1)N1CCN(c2nc3ccccc3s2)CC1	u	i	-7%	-26%	7	7%
Cc1ccc(NC(=O)c2cc(Cl)ccc2[N+](=O)[O-])cc1C	0%	-100*	-17%	-24%	-7	2%
